The results in this text go back to PubChem BioAssay.

As usually defined, the inhibition is the change of the read-out against control, counted positive when it falls.

A short description of experiment [1]: inhibitors of TNFa-induced NFkB p65 translocation, primary screen, imaging, HUVEC, MLSMR starter and 10KST1 sets (AID 438).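 Also: compound added about 3h40 before a 20 min TNFalpha stimulation.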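 As to inhibition: signal is the nuclear over cytoplasmic p65 intensity ratio per well.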 Conditions: HUVEC TNFa-induced p65 nuclear translocation; cell count: measured here: nuclei count (cytotoxicity indicator), at 2.08 µM; inhibition: at 2 µM, stronger effect = higher value, 0% TNFa-plus-vehicle, 100% no-TNFa wells.
Experiment [2] can be described thus: inhibitors of mutant huntingtin aggregation, primary screen, imaging, exon1htt(103Q)mCFP cells, high-content imaging (AID 483;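 active = visual image review flags a hit and inhibition of aggregation exceeds 20%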;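 also: compound exposure lasted 3 days before fixation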;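 as to nuclei count: percent of the per-plate median nuclei count of sample wells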). Conditions: exon1htt(103Q)mCFP cell line, aggregate imaging, at 2 µM; inhibition of aggregation: stronger effect = higher value; nuclei count: measured here: cell count, toxicity.
A short description of experiment [3]: inhibitors of E-selectin induction by TNFa, primary screen, imaging, HUVEC, immunofluorescence, MLSMR starter and 10KST1 sets (AID 487;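 active = visually confirmed hit in the image check and inhibition above 20%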;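 as to inhibition: signal is fraction of cell area covered by stained E-selectin grains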;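 as to nuclei count: 100% = median nuclei count of all wells on the same plate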). The note with it: HUVEC TNFalpha-induced E-selectin immunofluorescence imaging, at 2 µM; inhibition: stronger effect = higher value; nuclei count: measured here: cell number, toxicity.
Experiment [4] addresses Voltage-gated potassium channel subunit beta-2 (Rattus norvegicus) (UniProt P62483). The experiment can be described thus: KvBeta enzyme negative modulators, primary screen, biochemical, NADPH fluorescence (AID 622;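 active = fluorescence slope higher than the sample average by over 3 SD, cut at about -0.22 in these data, passing the limit was not always enough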;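 also: slope of raw intensity against log time taken from 70 to 1610 s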). Conditions: recombinant KvBeta, 4-cyanobenzaldehyde reduction, at 10 µM, stronger effect = higher value.
Experiment [5] has the same target. The experiment can be described thus: KvBeta positive modulators, primary screen, biochemical, NADPH fluorescence (AID 623;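 active = NADPH fluorescence slope more negative than the mean of all samples by about 3 SD, 99.7% confidence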;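 also: fluorescence intensity change per second fitted from 20 to 320 s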). The note with it: Recombinant KvBeta, NADPH fluorescence decrease slope, 10 min; at 10 µM; stronger effect = lower value.
For experiment [6], the target named is Alpha-2C adrenergic receptor (Homo sapiens) (UniProt P18825). The experiment can be described thus: modulators of alpha2C/GIRK thallium flux, primary screen, cell-based, HEK293 alpha2C/GIRK1/2 (AID 624;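 active = fluorescence slope after compound addition differing from the mean of all screened samples at 99.7% confidence, in either direction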;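 also: slope of fluorescence ratio to pre-addition baseline per second over 15 to 24 s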). The note with it: thallium flux BTC fluorescence, at 10 µM, actives lie on both sides.
The nature of experiment [7]: inhibitors of Sendai virus-induced IRF3 signaling, primary screen, TLR/RLR signaling modifier project, cell-based, Sendai virus stimulus, luciferase, 10K MLSCN set (AID 602276;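 active = inhibition at or above 50% at 10 µM; inactive = inhibition below 50%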;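 also: firefly luciferase from ISG56 promoter only with Renilla not read in this screen; 0% = Sendai virus plus DMSO and 100% = medium plus DMSO without virus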). Conditions: HEK293 RL24 IRF3 luciferase reporter, at 10 µM, stronger effect = higher value. In general terms: Reporter assays use an easily measured gene product as a stand-in for the process of interest.

A short description of experiment [8]: inhibitors of poly I:C-induced TLR3 signaling, primary screen, cell-based, poly I:C stimulus, luciferase, 10K MLSCN set (AID 602277;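 active = inhibition of the reporter signal at or above 50%; inactive = inhibition below 50%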). The note with it: HEK293-TLR3 RL24 IRF3 luciferase reporter, at 10 µM, stronger effect = higher value.

Calls of active or inactive are those of the source.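 The calls were made as follows, unless noted: active = inhibition above 20% together with a positive visual image hit; inconclusive = visual image hit but inhibition not above 20%; inactive = no visual image hit.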

Alpha-2C adrenergic receptor (Homo sapiens), sequence (P18825 whole entry, looked up): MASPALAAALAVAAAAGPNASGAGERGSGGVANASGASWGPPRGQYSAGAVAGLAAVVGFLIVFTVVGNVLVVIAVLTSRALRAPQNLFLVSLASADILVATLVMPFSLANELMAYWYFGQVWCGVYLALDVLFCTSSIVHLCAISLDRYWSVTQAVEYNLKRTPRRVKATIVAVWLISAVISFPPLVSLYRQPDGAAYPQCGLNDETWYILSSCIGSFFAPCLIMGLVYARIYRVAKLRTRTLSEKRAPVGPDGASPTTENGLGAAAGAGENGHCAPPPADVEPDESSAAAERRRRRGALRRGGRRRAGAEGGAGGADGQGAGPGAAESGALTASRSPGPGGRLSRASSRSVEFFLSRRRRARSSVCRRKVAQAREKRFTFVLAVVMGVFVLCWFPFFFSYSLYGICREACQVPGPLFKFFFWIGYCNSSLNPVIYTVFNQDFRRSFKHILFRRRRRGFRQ
Voltage-gated potassium channel subunit beta-2 (Rattus norvegicus), sequence (P62483 whole entry, looked up): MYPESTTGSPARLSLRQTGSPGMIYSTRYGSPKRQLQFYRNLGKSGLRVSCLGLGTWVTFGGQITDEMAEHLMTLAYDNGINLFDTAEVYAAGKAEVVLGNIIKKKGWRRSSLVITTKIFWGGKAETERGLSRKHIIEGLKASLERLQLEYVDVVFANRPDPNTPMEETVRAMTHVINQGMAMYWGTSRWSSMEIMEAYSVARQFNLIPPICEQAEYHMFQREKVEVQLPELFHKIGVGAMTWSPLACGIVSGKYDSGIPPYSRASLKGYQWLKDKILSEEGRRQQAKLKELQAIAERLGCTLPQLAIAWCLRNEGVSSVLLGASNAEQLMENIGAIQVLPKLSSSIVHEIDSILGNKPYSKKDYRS

Regarding `CCCC(=O)Nc1nc2ccc(S(N)(=O)=O)cc2s1`, the cell count in experiment [1] is 718. For the same molecule, the inhibition is -1.8% (inactive) in experiment [1], -9.7% (inactive) in experiment [3], -18.7% (inactive) in experiment [7] and -57.7% (inactive) in experiment [8]. In addition, the inhibition of aggregation in experiment [2] was -16.5% (inactive). In addition, the nuclei count in experiment [2] amounted to 102%; in experiment [3], 100%. Besides, the fluorescence slope in experiment [4] is -0.406 (inactive). In experiment [5], the NADPH fluorescence slope is 5.8e-05 (inactive). Moreover, the slope in experiment [6] was 0.00596 (inactive).

For the molecule `O=C(CSc1nnnn1C1CCCCC1)N1CCc2ccccc21`, in experiment [1], the cell count was determined as 348. In addition, the inhibition was 0.8% (inactive) in experiment [1], 1.9% (inactive) in experiment [3], 9.99% (inactive) in experiment [7] and -10% (inactive) in experiment [8]. Moreover, the inhibition of aggregation in experiment [2] was -13.7% (inactive). Also, the nuclei count turned out to be 101% in experiment [2] and 120% in experiment [3]. In experiment [4], the fluorescence slope was -0.566 (inactive). Further, the NADPH fluorescence slope in experiment [5] is -4e-05 (inactive). In experiment [6], the slope was 0.00388 (inactive).

Consider `COc1cccc(C2=NOC(C(=O)N3CCc4ccccc4C3)C2)c1` (centres undefined), for which the cell count in experiment [1] amounted to 606. Further, the inhibition was 4.7% (inactive) in experiment [1], 10.4% (inactive) in experiment [3], -5.64% (inactive) in experiment [7] and -15% (inactive) in experiment [8]. In experiment [2], the inhibition of aggregation is 11% (inactive). For the same molecule, the nuclei count in experiment [2] stood at 97.3%; in experiment [3], 107%. Also, the fluorescence slope in experiment [4] is -0.605 (inactive). In experiment [5], the NADPH fluorescence slope was -4.1e-05 (inactive). In experiment [6], the slope was 0.00592 (inactive).

With `CCOC(=O)N1CCN(CC(=O)Nc2cc(C)nn2-c2nc3ccccc3s2)CC1`, in experiment [1], the cell count worked out at 859. For the same molecule, the inhibition in experiment [1] is 9.9% (inactive); in experiment [3], -132% (inactive); in experiment [7] it was 13.7% (inactive); in experiment [8] it was 27.3% (inactive). Further, the inhibition of aggregation in experiment [2] was -38.2% (inactive). Also, the nuclei count in experiment [2] amounted to 101%; in experiment [3], 122%. In addition, the fluorescence slope in experiment [4] was -0.609 (inactive). For the same molecule, the NADPH fluorescence slope in experiment [5] is 2.4e-05 (inactive). In experiment [6], the slope was 0.00559 (inactive).

Regarding `CCn1c(C)nc2cc(C(=O)OCCC(F)(F)F)ccc21`, in experiment [1], the cell count came to 531. In addition, the inhibition in experiment [1] is -9% (inactive); in experiment [3], 6.2% (inactive); in experiment [7] it was -16.4% (inactive); in experiment [8] it was -104% (inactive). Further, the inhibition of aggregation in experiment [2] is -1.8% (inactive). In addition, the nuclei count in experiment [2] was 106%; in experiment [3] it was 92.5%. The fluorescence slope in experiment [4] was -0.263 (inactive). In addition, the NADPH fluorescence slope in experiment [5] was -2.2e-05 (inactive). Also, the slope in experiment [6] was 0.00759 (inactive).

Turning to `Cc1noc(/C=C/N(C)C)c1S(=O)(=O)N1CCc2ccccc21`, the cell count in experiment [1] was determined as 611. The inhibition in experiment [1] was 3.4% (inactive); in experiment [3] it was -60.7% (inactive); in experiment [7], -1.69% (inactive); in experiment [8], 55.2% (active). Further, the inhibition of aggregation in experiment [2] was 24.9% (inactive). The nuclei count in experiment [2] came out at 89.8%; in experiment [3], 115%. For the same molecule, the fluorescence slope in experiment [4] was -0.558 (inactive). The NADPH fluorescence slope in experiment [5] is -8.6e-06 (inactive). Further, the slope in experiment [6] is 0.00715 (inactive).

As for `O=C(Cn1nnc(-c2ccc(CN3CCOCC3)cc2)n1)NC1CCCCC1`, the cell count in experiment [1] came to 447. The inhibition in experiment [1] was 0.3% (inactive); in experiment [3], -20.9% (inactive); in experiment [7] it was 14% (inactive); in experiment [8] it was 9.43% (inactive). Further, the inhibition of aggregation in experiment [2] was 7.3% (inactive). For the same molecule, the nuclei count in experiment [2] was 108%; in experiment [3], 118%. Also, the fluorescence slope in experiment [4] was -0.584 (inactive). In addition, the NADPH fluorescence slope in experiment [5] is -4.1e-05 (inactive). In addition, the slope in experiment [6] was 0.0043 (inactive).

`COc1ccc(C(=O)Nc2cccc(-c3nc4ncccc4o3)c2C)cc1OC`: the cell count in experiment [1] is 729. The inhibition in experiment [1] was -44.9% (inactive); in experiment [3] it was -22.4% (inactive); in experiment [7], -16.3% (inactive); in experiment [8] it was -34.5% (inactive). In addition, the inhibition of aggregation in experiment [2] is -4.4% (inactive). Besides, the nuclei count was determined as 96.1% in experiment [2] and 109% in experiment [3]. The fluorescence slope in experiment [4] is -0.562 (inactive). The NADPH fluorescence slope in experiment [5] is 1.4e-05 (inactive). Also, the slope in experiment [6] is 0.00564 (inactive).

As to `CCc1nc(SCC(=O)NCc2ccco2)c2c3c(sc2n1)CCCC3`, the cell count in experiment [1] came out at 586. Also, the inhibition is -2.1% (inactive) in experiment [1], -21.9% (inactive) in experiment [3], 15.3% (inactive) in experiment [7] and 20.6% (inactive) in experiment [8]. In experiment [2], the inhibition of aggregation was 14.8% (inactive). The nuclei count in experiment [2] worked out at 85.9%; in experiment [3], 116%. Further, in experiment [4], the fluorescence slope is -0.466 (inactive). The NADPH fluorescence slope in experiment [5] is -1.1e-05 (inactive). In experiment [6], the slope was 0.00647 (inactive).

For `O=C(CCSc1nc(-c2ccco2)cc(C(F)(F)F)n1)Nc1ccc2c(c1)OCO2`, the cell count in experiment [1] was found to be 429. Further, the inhibition in experiment [1] is 1.8% (inactive); in experiment [3], -52.9% (inactive); in experiment [7], -4.65% (inactive); in experiment [8], -14.1% (inactive). Further, the inhibition of aggregation in experiment [2] is 30.3% (inactive). Besides, the nuclei count in experiment [2] was 95.1%; in experiment [3], 161%. In addition, the fluorescence slope in experiment [4] is -0.386 (inactive). Besides, in experiment [5], the NADPH fluorescence slope is 2.5e-05 (inactive). Further, the slope in experiment [6] is 0.00312 (inactive).

Regarding `O=C(CSc1nnnn1-c1ccc2c(c1)OCO2)NCc1cccs1`, the cell count in experiment [1] was 240. Further, the inhibition in experiment [1] is 4.8% (inactive); in experiment [3] it was -66.6% (inactive); in experiment [7] it was 33.3% (inactive); in experiment [8], -10.4% (inactive). Further, the inhibition of aggregation in experiment [2] is 2.8% (inactive). Also, the nuclei count in experiment [2] turned out to be 90.3%; in experiment [3], 98.8%. In addition, the fluorescence slope in experiment [4] is -0.447 (inactive). Further, in experiment [5], the NADPH fluorescence slope was 9.8e-06 (inactive). Further, in experiment [6], the slope is 0.00659 (inactive).

For the molecule `CC(C)COC(=O)C1C2C=CC3(CN(C(C)c4ccc(Br)cc4)C(=O)C13)O2` (centres undefined), the cell count in experiment [1] was 477. For the same molecule, the inhibition was -10.8% (inactive) in experiment [1], -32.2% (inactive) in experiment [3], 11.4% (inactive) in experiment [7] and 28.5% (inactive) in experiment [8]. In addition, the inhibition of aggregation in experiment [2] is 28.1% (inactive). The nuclei count is 78.4% in experiment [2] and 86.6% in experiment [3]. Moreover, in experiment [4], the fluorescence slope is -0.532 (inactive). Also, the NADPH fluorescence slope in experiment [5] was -3.6e-05 (inactive). Moreover, the slope in experiment [6] was 0.00795 (inactive).

In the case of `CCc1nnc2n1N=C(c1ccc(-c3ccc(Cl)cc3Cl)o1)CS2`, the cell count in experiment [1] was 480. Besides, the inhibition in experiment [1] was 3.3% (inactive); in experiment [3], -6.7% (inactive); in experiment [7], 6.74% (inactive); in experiment [8], 10.2% (inactive). Also, in experiment [2], the inhibition of aggregation was -48.4% (inactive). For the same molecule, the results for the nuclei count in experiment [2] and in experiment [3] were 102% and 105%, respectively. Moreover, the fluorescence slope in experiment [4] was -0.607 (inactive). Further, the NADPH fluorescence slope in experiment [5] is 1.7e-05 (inactive). Also, the slope in experiment [6] is 0.00636 (inactive).

`CS(=O)(=O)c1ccc2nc(NC(=O)C3C4C=CC(C4)C3C(=O)O)sc2c1` (centres undefined): the cell count in experiment [1] was 475. Also, the inhibition was 12.5% (inactive) in experiment [1], -113% (inactive) in experiment [3], 1.15% (inactive) in experiment [7] and 6.4% (inactive) in experiment [8]. For the same molecule, the inhibition of aggregation in experiment [2] was 0.5% (inactive). Moreover, the nuclei count in experiment [2] was 96.1%; in experiment [3], 115%. Also, the fluorescence slope in experiment [4] is -0.41 (inactive). For the same molecule, the NADPH fluorescence slope in experiment [5] is 1e-05 (inactive). Further, the slope in experiment [6] is 0.00376 (inactive).
